PubChem BioAssay
Active and inactive are the calls of the source.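 The calls were made as follows, unless noted: active = visually confirmed hit in the image check and inhibition above 20%; inconclusive = visually confirmed hit but inhibition not above 20%; inactive = no visual hit in the image check.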 Where a SMILES comes first, the peptide text is derived from it. The star is where a group is joined. Boc = CC(C)(C)OC(=O)*

Key:
[1] = inhibitors of TNFa-induced NFkB p65 translocation, primary screen, imaging, HUVEC, MLSMR starter and 10KST1 sets (AID 438;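 active = inhibition above 20% together with a positive visual image hit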;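 also: compound added about 3h40 before a 20 min TNFalpha stimulation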;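 as to inhibition: signal is the nuclear over cytoplasmic p65 intensity ratio per well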); settings: HUVEC TNFa-induced p65 nuclear translocation; cell count: measured here: nuclei count (cytotoxicity indicator), at 2.08 µM; inhibition: at 2 µM, stronger effect = higher value, 0% TNFa-plus-vehicle, 100% no-TNFa wells
[2] = inhibitors of mutant huntingtin aggregation, primary screen, imaging, exon1htt(103Q)mCFP cells, high-content imaging (AID 483;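 active = visual image review flags a hit and inhibition of aggregation exceeds 20%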;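 also: compound exposure lasted 3 days before fixation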;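 as to nuclei count: percent of the per-plate median nuclei count of sample wells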); settings: exon1htt(103Q)mCFP cell line, aggregate imaging, at 2 µM; inhibition of aggregation: stronger effect = higher value; nuclei count: measured here: cell count, toxicity
[3] = inhibitors of E-selectin induction by TNFa, primary screen, imaging, HUVEC, immunofluorescence, MLSMR starter and 10KST1 sets (AID 487); settings: HUVEC TNFalpha-induced E-selectin immunofluorescence imaging, at 2 µM; inhibition: stronger effect = higher value; nuclei count: measured here: cell number, toxicity;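 as to inhibition: signal is fraction of cell area covered by stained E-selectin grains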;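 as to nuclei count: 100% = median nuclei count of all wells on the same plate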
[4] = biological target: Voltage-gated potassium channel subunit beta-2 (Rattus norvegicus) (UniProt P62483); assay: KvBeta enzyme negative modulators, primary screen, biochemical, NADPH fluorescence (AID 622;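 active = fluorescence slope higher than the sample average by over 3 SD, cut at about -0.22 in these data, passing the limit was not always enough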;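 also: slope of raw intensity against log time taken from 70 to 1610 s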); settings: recombinant KvBeta, 4-cyanobenzaldehyde reduction, at 10 µM, stronger effect = higher value
Chain of Voltage-gated potassium channel subunit beta-2 (Rattus norvegicus) (P62483 whole entry, looked up): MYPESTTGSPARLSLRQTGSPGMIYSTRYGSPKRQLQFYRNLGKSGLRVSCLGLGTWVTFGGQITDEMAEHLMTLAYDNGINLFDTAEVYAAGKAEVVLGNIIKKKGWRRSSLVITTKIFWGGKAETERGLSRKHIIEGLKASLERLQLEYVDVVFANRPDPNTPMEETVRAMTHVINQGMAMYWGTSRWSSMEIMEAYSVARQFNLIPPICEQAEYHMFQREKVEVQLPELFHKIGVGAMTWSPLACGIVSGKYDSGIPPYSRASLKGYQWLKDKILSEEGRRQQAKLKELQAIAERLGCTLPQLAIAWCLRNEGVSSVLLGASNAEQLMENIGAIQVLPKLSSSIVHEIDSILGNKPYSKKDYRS

[5] = biological target: Voltage-gated potassium channel subunit beta-2 (Rattus norvegicus) (UniProt P62483); assay: KvBeta positive modulators, primary screen, biochemical, NADPH fluorescence (AID 623;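 active = NADPH fluorescence slope more negative than the mean of all samples by about 3 SD, 99.7% confidence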;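 also: fluorescence intensity change per second fitted from 20 to 320 s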); settings: Recombinant KvBeta, NADPH fluorescence decrease slope, 10 min; at 10 µM; stronger effect = lower value
[6] = biological target: Alpha-2C adrenergic receptor (Homo sapiens) (UniProt P18825); assay: modulators of alpha2C/GIRK thallium flux, primary screen, cell-based, HEK293 alpha2C/GIRK1/2 (AID 624;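 active = fluorescence slope after compound addition differing from the mean of all screened samples at 99.7% confidence, in either direction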;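 also: slope of fluorescence ratio to pre-addition baseline per second over 15 to 24 s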); settings: thallium flux BTC fluorescence, at 10 µM, actives lie on both sides
Chain of Alpha-2C adrenergic receptor (Homo sapiens) (P18825 whole entry, looked up): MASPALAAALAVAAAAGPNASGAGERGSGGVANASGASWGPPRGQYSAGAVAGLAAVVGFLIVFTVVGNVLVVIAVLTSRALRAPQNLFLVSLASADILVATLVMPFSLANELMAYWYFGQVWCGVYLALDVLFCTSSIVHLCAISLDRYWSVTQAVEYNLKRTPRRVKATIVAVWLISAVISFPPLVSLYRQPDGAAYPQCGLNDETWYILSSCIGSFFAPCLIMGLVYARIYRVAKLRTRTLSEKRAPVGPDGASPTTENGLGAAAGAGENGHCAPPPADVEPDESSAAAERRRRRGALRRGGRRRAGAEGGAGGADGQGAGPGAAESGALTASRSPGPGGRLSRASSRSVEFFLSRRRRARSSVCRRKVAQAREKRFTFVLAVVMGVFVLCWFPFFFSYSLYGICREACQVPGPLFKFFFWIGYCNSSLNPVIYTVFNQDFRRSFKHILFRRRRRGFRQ

[7] = inhibitors of Sendai virus-induced IRF3 signaling, primary screen, TLR/RLR signaling modifier project, cell-based, Sendai virus stimulus, luciferase, 10K MLSCN set (AID 602276;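 active = inhibition at or above 50% at 10 µM; inactive = inhibition below 50%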;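 also: firefly luciferase from ISG56 promoter only with Renilla not read in this screen; 0% = Sendai virus plus DMSO and 100% = medium plus DMSO without virus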); settings: HEK293 RL24 IRF3 luciferase reporter, at 10 µM, stronger effect = higher value
[8] = inhibitors of poly I:C-induced TLR3 signaling, primary screen, cell-based, poly I:C stimulus, luciferase, 10K MLSCN set (AID 602277;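 active = inhibition of the reporter signal at or above 50%; inactive = inhibition below 50%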); settings: HEK293-TLR3 RL24 IRF3 luciferase reporter, at 10 µM, stronger effect = higher value

| Structure (SMILES) | cell count [1] | inhibition [1] | inhibition of aggregation [2] | nuclei count [2] | inhibition [3] | nuclei count [3] | fluorescence slope [4] | NADPH fluorescence slope [5] | slope [6] | inhibition [7] | inhibition [8] |
| --- | --- | --- | --- | --- | --- | --- | --- | --- | --- | --- | --- |
| COc1ccccc1-n1c(=O)[nH]c2c(C(N)=O)nc(-c3cccnc3)nc21 | 679 | -5.2% (inactive) | -20.4% (inactive) | 101% | -19.1% (inactive) | 104% | -0.516 (inactive) | -3.5e-06 (inactive) | 0.00612 (inactive) | 15.6% (inactive) | -10.2% (inactive) |
| Cc1cc(=O)n(CCO)c(O)c1C#N | 735 | 0.3% (inactive) | -6.8% (inactive) | 94% | -22.2% (inactive) | 110% | -0.351 (inactive) | 8.2e-06 (inactive) | 0.00309 (inactive) | 18.6% (inactive) | 15% (inactive) |
| COc1ccc(Cn2nnnc2C(c2ccccc2OC)N2CCC(C(N)=O)CC2)cc1 (stereo not drawn) | 315 | 4.4% (inactive) | 6.9% (inactive) | 74.4% | -39.5% (inactive) | 114% | -0.604 (inactive) | -4.2e-05 (inactive) | 0.00453 (inactive) | 10.7% (inactive) | 25.5% (inactive) |
| COc1ccccc1C(=O)NCCNC(=O)c1ccco1 | 388 | 6.3% (inactive) | 5.6% (inactive) | 110% | -78% (inactive) | 113% | -0.412 (inactive) | -4.6e-05 (inactive) | 0.00705 (inactive) | -4.73% (inactive) | -9.5% (inactive) |
| CCCCOc1ccc(S(=O)(=O)n2c(C)nc3ccccc32)cc1 | 445 | -1.5% (inactive) | -1.2% (inactive) | 102% | -286% (inactive) | 113% | -0.387 (inactive) | 1.3e-05 (inactive) | 0.00302 (inactive) | 9.07% (inactive) | 16.6% (inactive) |
| O=C(c1ccc2c(c1)OCCO2)C1CCN(C(=O)c2ccc(F)cc2)CC1 | 326 | -10% (inactive) | -12% (inactive) | 110% | -77.5% (inactive) | 126% | -0.514 (inactive) | -4.4e-05 (inactive) | 0.00672 (inactive) | 7.11% (inactive) | -2.46% (inactive) |
| Cc1ccc(C)c(N(CC(=O)NCc2ccco2)C(=O)CCC(=O)Nc2ccccn2)c1 | 423 | 5.1% (inactive) | -7.8% (inactive) | 114% | -41% (inactive) | 105% | -0.608 (inactive) | -1.8e-05 (inactive) | 0.00608 (inactive) | 15.1% (inactive) | 30.2% (inactive) |
| CCN(C(=O)c1cc(Cl)ccc1OC)c1ccccc1 | 354 | 5.3% (inactive) | -20.6% (inactive) | 100% | -7.9% (inactive) | 118% | -0.447 (inactive) | -4.1e-05 (inactive) | 0.00295 (inactive) | 14.3% (inactive) | 48.8% (inactive) |
| COC(=O)c1cc(OC)c(OC)cc1NC(=O)CCC1CCCC1 | 452 | 3.7% (inactive) | 14.1% (inactive) | 104% | -78.6% (inactive) | 101% | -0.637 (inactive) | -1e-05 (inactive) | 0.00682 (inactive) | 12.6% (inactive) | 22.5% (inactive) |
| O=S(=O)(c1ccccc1)c1nc(-c2cccs2)oc1NCC1CCCO1 (stereo not drawn) | 566 | -1.8% (inactive) | 11.4% (inactive) | 108% | -17.9% (inactive) | 104% | -0.538 (inactive) | 5.1e-06 (inactive) | 0.00406 (inactive) | -17.6% (inactive) | -20.5% (inactive) |
| COCCSc1nnc(NC(=O)Cc2ccccc2OC)s1 | 660 | -15.1% (inactive) | 5.4% (inactive) | 94.2% | -30.7% (inactive) | 103% | -0.411 (inactive) | -5.1e-05 (inactive) | 0.00483 (inactive) | 16.6% (inactive) | 25.8% (inactive) |
| Cc1cccc(OCC(=O)N2CCN(C(=O)Cc3ccccc3)CC2)c1 | 264 | -5.5% (inactive) | 15.8% (inactive) | 85.9% | -34.1% (inactive) | 111% | -0.502 (inactive) | -4.5e-05 (inactive) | 0.00476 (inactive) | 5.28% (inactive) | 16.6% (inactive) |
| CCOC(=O)C1=C(NC#N)OC(C)=C(C)C1c1ccc(O)cc1 (stereo not drawn) | 276 | 1% (inactive) | -12.7% (inactive) | 117% | 15.8% (inactive) | 100% | -0.487 (inactive) | -1.5e-05 (inactive) | 0.00651 (inactive) | 20.5% (inactive) | 18.3% (inactive) |
| Cc1nc(SCCC(=O)O)c2ccccc2n1 | 310 | -2.5% (inactive) | 9.6% (inactive) | 112% | 40.9% (inactive) | 105% | -0.261 (inactive) | -2.6e-06 (inactive) | 0.00515 (inactive) | 11.6% (inactive) | 18.5% (inactive) |
| CCOC(=O)Cc1nnc(NC(=O)c2ncn[nH]2)s1 | 343 | 0.2% (inactive) | -4.6% (inactive) | 99.8% | -5.5% (inactive) | 119% | -0.438 (inactive) | -5.2e-05 (inactive) | 0.00725 (inactive) | -0.284% (inactive) | 5.11% (inactive) |
| Cc1ccc(N=Cc2ccc[nH]2)c(O)c1 | 438 | 4.9% (inactive) | 18.3% (inactive) | 108% | 7% (inactive) | 112% | -0.373 (inactive) | -2.1e-06 (inactive) | 0.0076 (inactive) | -10% (inactive) | -22.4% (inactive) |
| CC(C)CC(NC(=O)OC(C)(C)C)C(=O)NC(C(=O)N1CCCC1C(N)=O)C(C)C (stereo not drawn) (Boc-Leu-Val-Pro-NH2; configuration not given here) | 662 | 8.7% (inactive) | -4% (inactive) | 100% | 62.5% (inactive) | 89.1% | -0.485 (inactive) | -2.7e-05 (inactive) | 0.00542 (inactive) | 4.38% (inactive) | 20.6% (inactive) |
| Cc1nn(S(=O)(=O)N2CCCCC2)c(C)c1Br | 335 | 4% (inactive) | 10.9% (inactive) | 101% | -93.4% (inactive) | 119% | -0.291 (inactive) | -1.5e-05 (inactive) | 0.00571 (inactive) | 1.73% (inactive) | 17.2% (inactive) |
| O=C(NCc1ccc2c(c1)OCO2)C1CCCN(S(=O)(=O)c2cccnc2)C1 (stereo not drawn) | 584 | 7.6% (inactive) | -1.4% (inactive) | 96.3% | -65.3% (inactive) | 119% | -0.575 (inactive) | -2.7e-05 (inactive) | 0.00636 (inactive) | 8.73% (inactive) | 23.4% (inactive) |
| Cc1cnc(C(=O)Nc2nnc(C(C)C)s2)cn1 | 569 | -8.8% (inactive) | 10.8% (inactive) | 107% | -28.6% (inactive) | 118% | -0.5 (inactive) | -3.3e-05 (inactive) | 0.00641 (inactive) | -25.1% (inactive) | -89.5% (inactive) |
| CCN1CCN(C(=O)C2CC(c3ccc(F)cc3)=NO2)CC1 (stereo not drawn) | 538 | 1.5% (inactive) | 3% (inactive) | 102% | 1.4% (inactive) | 108% | -0.621 (inactive) | -4e-05 (inactive) | 0.00735 (inactive) | -8.44% (inactive) | 20.7% (inactive) |
| CCOc1ccc(N(CC(=O)Nc2ccc(C)c(C)c2)S(=O)(=O)c2c(C)noc2C)cc1 | 713 | 0% (inactive) | -19.3% (inactive) | 86.1% | -29% (inactive) | 100% | -0.554 (inactive) | -7.2e-07 (inactive) | 0.00659 (inactive) | 13.3% (inactive) | 27.5% (inactive) |
| COc1cccc2sc(NC(=O)c3ccc(S(=O)(=O)N4CCOCC4)cc3)nc12 | 357 | 0.5% (inactive) | 8.5% (inactive) | 74.7% | -21% (inactive) | 104% | -0.289 (inactive) | -2.5e-05 (inactive) | 0.00479 (inactive) | 10.2% (inactive) | 9.3% (inactive) |
| CC(=O)Nc1ccc(S(=O)(=O)CCC#N)cc1 | 424 | 7.2% (inactive) | 2.2% (inactive) | 90.4% | -113% (inactive) | 107% | -0.482 (inactive) | -3.9e-05 (inactive) | 0.00638 (inactive) | 11.9% (inactive) | 20% (inactive) |
| CCOC(=O)CCc1c(C)nc2cc(-c3ccc(F)cc3)[nH]n2c1=O | 249 | -7.1% (inactive) | 3% (inactive) | 85% | -8.7% (inactive) | 107% | -0.457 (inactive) | -3.9e-05 (inactive) | 0.00335 (inactive) | -3.01% (inactive) | 22.2% (inactive) |
| C=CCNC(=O)CSc1nc2sc(C)c(C)c2c(=O)[nH]1 | 590 | -3.4% (inactive) | 13.2% (inactive) | 91.2% | 5.1% (inactive) | 112% | -0.556 (inactive) | -3.3e-05 (inactive) | 0.00731 (inactive) | 9.71% (inactive) | 21.7% (inactive) |
| CCOCCCNC(=O)c1ccc2c(c1)N(Cc1ccccc1)C(=O)CS2=O (stereo not drawn) | 754 | -7.4% (inactive) | -19% (inactive) | 94.2% | -20.2% (inactive) | 125% | -0.525 (inactive) | -1e-05 (inactive) | 0.00701 (inactive) | -4.11% (inactive) | 21% (inactive) |
| CCCc1nc(NCc2ccncc2)c2nnn(Cc3ccccc3F)c2n1 | 711 | -6.1% (inactive) | -40.7% (inactive) | 116% | -57% (inactive) | 120% | -0.507 (inactive) | -0.000136 (inactive) | 0.00544 (inactive) | 9.12% (inactive) | 19.1% (inactive) |
